Our source for the AC50 values is PubChem BioAssay AID720650 (Broad Institute, 2013).

The source made the active and inactive calls. The rule behind the calls is not given here.

The term AC50 denotes the concentration at which the activity in the assay is half-maximal.

The nature of the experiment: C difficile toxins, biochemical counterscreen, UDPG substrate absence, confirmatory dose response (AID 720650). The note with it: series mostly up to 19.5 µM. In general terms: The purpose of a counterscreen is to sort out artefacts and off-target activity.
On to `C[C@@H]1CN([C@@H](C)CO)C(=O)c2c(c3ccccc3n2C)-c2ccccc2CO[C@@H]1CN(C)C`, for which the AC50 entry was “inactive”.

`COc1cccc2cc(/C(C)=N/NC(=O)c3ccco3)oc12`: the AC50 entry was “inactive”. For `C[C@H](NC(=O)c1cc2c(cn1)[nH]c1ccccc12)C(=O)O` the value was “inactive”. Consider `Cc1cccc(/C=C/c2onc(C)c2S(=O)(=O)N2CCC(C(=O)N3CCC(C)CC3)CC2)c1`, for which the AC50 entry is “inactive”.

Turning to `CCOC(=O)N1CCC(c2cc(=O)n3[nH]c(-c4ccccc4)cc3n2)CC1`, the AC50 result is “inactive”. As for `Cc1ccc(C(=O)OCC(=O)c2cc(C)n(CC3CCCO3)c2C)cc1` (centres undefined), the AC50 entry was “inactive”. Then `CC(C)OC(=O)C(=O)NNc1ccccc1`, with 1.35 µM (active); and `O=[N+]([O-])c1c(Nc2ccccc2O)ccc2nonc12`, with > 39 µM (inactive); and `CCOC(=O)c1sc(=S)[nH]c1C`, with > 39 µM (inactive). `COC(=O)/C=C/C(=O)Nc1ccc(O)c(Cl)c1`: the AC50 was 13.6 µM (active). For `O=CN(c1ccccc1)c1ccc2ccccc2c1` the value was “inactive”; for `Nc1cc(N)cc(C(=O)OCC(=O)Nc2cc(S(=O)(=O)N3CCCCC3)ccc2Cl)c1`, “inactive”.

With `COc1ccc(C(CNC(=O)c2oc3ccc(OC)cc3c2C)N2CCCC2)cc1` (centres undefined), the AC50 was > 39 µM (inactive). Turning to `Nc1ccc(OC(=O)Nc2ccc(O)cc2)cc1`, the AC50 was 18.9 µM (active). Turning to `O=C(Nc1ccc(O)cc1)c1ccc2c(c1)C(=O)N(Cc1ccco1)C2=O`, the AC50 is 9.58 µM (active). As for `CC(Sc1nccn1C)C(=O)c1c(N)n(C)c(=O)n(C)c1=O` (centres undefined), the AC50 result is “inactive”. In the case of `CC(=O)N/C(=C\c1ccccc1)C(=O)Nc1ccc(O)cc1`, the AC50 is 17 µM (active). `O=C(NCc1ccccc1)[C@@H]1CCCN1C(=O)[C@@H]1CCCN1C(=O)c1cccs1`: the AC50 entry is “inactive”.

Consider `Cc1noc(C)c1NC(=O)N(C)C[C@@H]1Oc2ccc(NC(=O)C3CCCCC3)cc2C(=O)N([C@@H](C)CO)C[C@H]1C`, for which the AC50 result was “inactive”. Take `Oc1ccc(Cc2ccccc2Cl)c(O)c1`: the AC50 was > 39 µM (inactive). Regarding `CCCc1[nH]c(=O)c(C#N)c2c1CCCC2`, the AC50 result is “inactive”. In the case of `COc1ccccc1/C=C/c1onc(C)c1S(=O)(=O)N1CCC(C(=O)NC2CCCCCC2)CC1`, the AC50 result was “inactive”. In the case of `Cc1c(CCCC(=O)O)sc(N)c1C(=O)c1cccc(C(F)(F)F)c1`, the AC50 result is “inactive”.

With `O=C(c1ccc(N2CCOCC2)c([N+](=O)[O-])c1)N1CCN(c2ccccc2F)CC1`, the AC50 is > 39 µM (inactive). On to `CS(=O)(=O)N(CC(=O)Nc1ccc(S(=O)(=O)N2CCOCC2)cc1)c1ccccc1Br`, for which the AC50 entry is “inactive”.

For the molecule `COc1ccc(SC[C@H](C)CN2CC[C@H](NC(=O)OCc3ccccc3)CCC2=O)cc1`, the AC50 result was “inactive”. Turning to `FC(F)(F)c1cc(Cl)c2nc(-c3ccccc3)c(Cc3ccsc3)n2c1`, the AC50 entry is “inactive”. Consider `CCOC(=O)c1nnn(-c2nonc2N)c1-c1ccccc1Cl`, for which the AC50 entry is “inactive”. As to `Cc1cccc(-n2c(=O)c3ccccc3n3c(=S)[nH]nc23)c1C`, the AC50 entry was “inactive”.

Consider `CCCCn1c(-c2ccccc2C)nc2cc3[nH]c(=O)c(C(C)C)nc3cc21`, for which the AC50 result was “inactive”.

Turning to `Cc1ccc(S(=O)(=O)Oc2ccccc2/C=C2/SC(=O)NC2=O)cc1`, the AC50 entry was “inactive”.

For the molecule `COc1ccc(C=C2CCC3C(=O)CCCC3(C)C2=O)cc1` (centres undefined), the AC50 entry was “inactive”. For the molecule `O=C(Nc1ccc(O)cc1)C1CCCN1S(=O)(=O)c1ccc(F)cc1` (centres undefined), the AC50 was 10.9 µM (active). Take `CC(=O)Oc1ccc2nc(/C=C/c3ccccc3)oc(=O)c2c1`: the AC50 result was “inactive”. As for `COCC#Cc1ccc2c(c1)O[C@H](CN(C)C(=O)CC1CC1)[C@@H](C)CN([C@H](C)CO)S2(=O)=O`, the AC50 result is “inactive”.

As for `Cc1ccc(S(=O)(=O)Nc2cccnc2Oc2ccc(Cl)cc2)cc1`, the AC50 result was “inactive”. Regarding `C[C@H](CO)N1C[C@H](C)[C@@H](CN(C)C(=O)Nc2ccc(C(F)(F)F)cc2)Oc2c(NS(=O)(=O)c3cccs3)cccc2C1=O`, the AC50 was > 39 µM (inactive). For `COc1cccc2sc(NNC(=O)C3COc4ccccc4O3)nc12` (centres undefined), the concentration at half-maximal activity (AC50) was 0.972 µM (active). Then `CCN(C(=O)COC(=O)c1cccnc1SC)C1CCCCC1`, with “inactive”.
